The values that follow come from ChEMBL document CHEMBL4888484, “Replenishing the malaria drug discovery pipeline: Screening and hit evaluation of the MMV Hit Generation Library 1 (HGL1) against asexual blood stage Plasmodium falciparum ,using a nano luciferase reporter read-out” (2022).

Molecules are shown by their SMILES. The whole screen tested about 4,800 compounds, of which about 410 (8.5%) showed an effect of 50% or more. Only a selection was taken, and strong results are over-represented in it overall.

In general, % Inhibition refers to the relative decrease from the control value, in per cent.

This experiment concerns Plasmodium falciparum. Nature of the experiment: Confirmatory screen in NF54 pLDH assay, in single point, at 2uM, 72h. It counts as functional, Erythrocyte. Conditions: timepoint 72 hour.
In the case of `COc1cnc(C(F)(F)F)nc1N1CCNCC1`, the “% Inhibition” value was found to be 9%.
Next, `Cc1cc(C(=O)NC2CC(C)n3ccnc32)nn1C(C)C` (stereo unspecified): 70%.
Consider `CN1CC2(CN(Cc3cnc4ccc(Cl)cn34)C2)OC1=O`, for which the “% Inhibition” value is on record as 6%.
As to `O=S(=O)(NC12CCCC1CNC2)c1onc(C2CC2)c1Cl` (stereo unspecified), the “% Inhibition” value is given as 97%.
With `CNCCc1cc(OC)c(OC)c2c1ccc1cc(OC)c(OC)cc12`, the “% Inhibition” value is recorded as 7%.
As to `O=C1CCN(C(=O)c2ccc(Cl)c(Cl)c2)CC1`, the “% Inhibition” value turned out to be 12%.
Next, `CN(C)C(=O)Oc1cccc2ccc(CN3CCC(N4CCN(c5ccc(C(F)(F)F)cn5)CC4)CC3)nc12`: 5%.
For `CC1CNCC(C)N1Cc1csc(C2CC2)n1` (stereo unspecified) the value was -9%; for `COCCn1ccc(C(=O)N[C@H]2CCc3nc(C(C)C)nn3C2)n1`, 1%; for `C=CCCC(CN1C[C@H]2CC=CC[C@H]2C1)Oc1ncc(F)cn1` (stereo partly specified), 64%.
`CN1CCc2nc3ccc(F)cc3c(C(N)=O)c2C1`: the “% Inhibition” value was found to be -10%.
As for `CC(C)(C)NC(=O)C1CC2CCCCC2CN1` (stereo unspecified), the “% Inhibition” value is listed as 2%.
With `COc1ccc(N2C[C@H]2c2ccncc2)cc1`, the “% Inhibition” value came to 12%.
For `CCC(CC)c1cc([C@H]2CN3CC[C@H]2C[C@@H]3CO)nc(-c2ccncc2)n1` the value was 24%.
In the case of `C[C@@H]1N=C(c2ccccc2)c2cc(Cl)ccc2N(CC(=O)Nc2cccc(C(F)(F)F)c2)C1=O`, the “% Inhibition” value was 11%.
As to `Cc1ccccc1[C@H](C)NC1=NCCO1`, the “% Inhibition” value is recorded as 6%.
Next, `COC(=O)c1cc(OC)cc2[nH]c(=O)oc12`: -17%; `CCn1cnc2c(N3C4CCC3C(C(=O)OC(C)(C)C)C4)ncnc21` (stereo unspecified): -8%.
On to `CCN(CC)C(=O)Oc1cc2nnnn2nc1-c1ccccc1`, for which the “% Inhibition” value is listed as 6%.
Next, `O=C(NC[C@H]1C[C@@H]2CC[N@]1C[C@@H]2CN1CCC(Cc2ccccc2)CC1)Nc1ccccc1`: 27%; `O=C1CCN(C(=O)c2ccc(F)c(Cl)c2)CC1`: 13%.
Turning to `CCN1C[C@]2(COC)CC[C@H](OC)[C@@]34C5C[C@@H]6[C@@H](OC)C[C@@](O)(C5[C@H]6OC(=O)c5ccccc5)[C@@H](CC23)C14` (stereo partly specified), the “% Inhibition” value stood at 13%.
As to `O=C(N1CCN(C(c2ccccc2)c2ccccc2)CC1)C(O)(c1ccccc1)c1ccccc1`, the “% Inhibition” value worked out at -14%.
For the compound `COc1ccc(-c2csc(-n3cc(C4=CCN(CCO)CC4)cn3)n2)cc1`, the “% Inhibition” value is 40%.
For `COc1ccc(CCN2C(=O)NC(=O)[C@@]3(Cc4c(ccc5ccccc45)N(C)C3)C2=O)cc1OC` the value was 6%; for `CN(C)c1ccccc1NS(=O)(=O)c1c(Br)cc2[nH]c(=O)oc2c1Cl`, 2%.
